In PubChem BioAssay (Tox21):
Values joined by “and” are separate entries in the source; they are usually repeats but may differ in a detail not shown here. Identical values can stand only once. Records with an inconclusive call do not appear. Entries that show only a call come without a potency. Where a structure was tested more than once in an assay, its records may differ in their call. Active and inactive are the calls of the source. The call rests on the fitted dose curve; in most records, active means well fitted curve in the direction sought with a large enough effect in the repeat runs; inconclusive means weak or mixed curves; inactive means no such curve, though single readings can be large; an effect the other way counts as inactive or inconclusive.

molecular target: Voltage-gated inwardly rectifying potassium channel KCNH2 (Homo sapiens) (UniProt Q12809); experiment: Human Ether-a-go-go-Related Gene (hERG) channel small molecule antagonists: fluorescence cell-based qHTS assay (AID 1671200); conditions: hERG-U2OS cells, FluxOR thallium flux fluorescence; series mostly up to 76.8 µM; activity change, negative = inhibition: at the top concentration;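 on activity change, negative = inhibition: hERG-expressing U2OS cells given a thallium stimulus after FluxOR II dye loading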
Sequence (Q12809 whole entry, looked up): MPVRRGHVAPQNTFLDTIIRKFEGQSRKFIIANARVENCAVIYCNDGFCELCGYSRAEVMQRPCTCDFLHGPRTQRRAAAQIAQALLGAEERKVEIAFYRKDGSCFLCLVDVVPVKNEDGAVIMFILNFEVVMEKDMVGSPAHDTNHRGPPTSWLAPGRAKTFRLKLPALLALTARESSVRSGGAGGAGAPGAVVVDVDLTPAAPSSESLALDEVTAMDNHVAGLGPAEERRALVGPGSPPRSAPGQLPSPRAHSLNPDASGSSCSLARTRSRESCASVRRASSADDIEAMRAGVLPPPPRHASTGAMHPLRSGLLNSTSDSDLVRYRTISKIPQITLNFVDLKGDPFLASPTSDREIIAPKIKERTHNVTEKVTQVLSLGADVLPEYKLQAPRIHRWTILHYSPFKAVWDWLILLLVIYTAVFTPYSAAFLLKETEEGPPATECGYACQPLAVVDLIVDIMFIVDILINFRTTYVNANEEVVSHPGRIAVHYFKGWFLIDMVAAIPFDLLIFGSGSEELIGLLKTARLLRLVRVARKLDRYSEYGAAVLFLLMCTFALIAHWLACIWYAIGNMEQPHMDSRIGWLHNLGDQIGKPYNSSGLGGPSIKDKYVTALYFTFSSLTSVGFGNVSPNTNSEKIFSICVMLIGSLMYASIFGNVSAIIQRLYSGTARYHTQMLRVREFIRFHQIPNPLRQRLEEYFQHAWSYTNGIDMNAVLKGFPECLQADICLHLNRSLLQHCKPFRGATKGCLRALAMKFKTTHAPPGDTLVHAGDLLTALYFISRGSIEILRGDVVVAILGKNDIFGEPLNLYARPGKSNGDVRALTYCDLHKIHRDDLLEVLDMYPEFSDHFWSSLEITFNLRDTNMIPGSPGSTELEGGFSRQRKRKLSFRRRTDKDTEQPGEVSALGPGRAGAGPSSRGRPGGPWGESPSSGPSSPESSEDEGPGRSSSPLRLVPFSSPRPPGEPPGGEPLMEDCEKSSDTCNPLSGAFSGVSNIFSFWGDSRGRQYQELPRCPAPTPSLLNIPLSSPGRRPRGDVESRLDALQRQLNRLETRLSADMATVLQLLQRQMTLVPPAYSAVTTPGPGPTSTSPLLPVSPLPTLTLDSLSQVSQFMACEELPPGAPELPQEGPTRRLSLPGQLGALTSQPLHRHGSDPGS
Summary of the method: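 Read-out: thallium influx as a surrogate for potassium, tracked as fluorescence (480 nm ex/540 nm em) every second for 2 min after Stimulus Buffer addition in dye-loaded hERG-U2OS cells.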
Further: nearly all actives have a fitted effect of over 50% in size.
Potency means the concentration at half of the fitted maximal effect.

| Structure (SMILES) | Potency | activity change, negative = inhibition |
| --- | --- | --- |
| C=CCO | inactive | – |
| CCNc1nc(NC(C)(C)C)nc(SC)n1 | inactive | – |
| O=C1CCCN1 | inactive | – |
| O=[N+]([O-])c1ccc(Oc2ccc(Cl)cc2Cl)cc1 | 19.5 µM (active) | – |
| CC(=O)C=C(C)C | inactive | – |
| CN(C)N=O | inactive | – |
| Cc1cccc([N+](=O)[O-])c1 | inactive | – |
| CCCCCCCCCCCC#N | – | 3.19% (inactive) |
| NCCc1ccc(O)cc1 | – | 1.14% [at 35.3 µM] (inactive) |
| Cn1cc(-c2ccccc2)c(=O)c(-c2cccc(C(F)(F)F)c2)c1 | inactive | – |
| CCN(CC)c1ccccc1 | inactive | – |
| CC(C)C#N | inactive | – |
| BrCCBr | inactive | – |
| Nc1ccccc1C(=O)O | inactive | – |
| OCCN(CCO)CCO | inactive | – |
| O=NN1CCCCCCC1 | inactive | – |
| CC(C)OC(=O)Nc1ccccc1 | inactive | – |

molecular target: Cytochrome P450 3A4 (Homo sapiens) (UniProt P08684); experiment: Cytochrome P450 Family 3 Subfamily A Member 4 (CYP3A4) small molecule antagonists: luciferase reporter qHTS assay (AID 1671201); conditions: P450-Glo CYP3A4 enzyme, luciferin luminescence, 1 h; series mostly up to 115 µM; activity change, negative = inhibition: at the top concentration
Sequence (P08684 whole entry, looked up): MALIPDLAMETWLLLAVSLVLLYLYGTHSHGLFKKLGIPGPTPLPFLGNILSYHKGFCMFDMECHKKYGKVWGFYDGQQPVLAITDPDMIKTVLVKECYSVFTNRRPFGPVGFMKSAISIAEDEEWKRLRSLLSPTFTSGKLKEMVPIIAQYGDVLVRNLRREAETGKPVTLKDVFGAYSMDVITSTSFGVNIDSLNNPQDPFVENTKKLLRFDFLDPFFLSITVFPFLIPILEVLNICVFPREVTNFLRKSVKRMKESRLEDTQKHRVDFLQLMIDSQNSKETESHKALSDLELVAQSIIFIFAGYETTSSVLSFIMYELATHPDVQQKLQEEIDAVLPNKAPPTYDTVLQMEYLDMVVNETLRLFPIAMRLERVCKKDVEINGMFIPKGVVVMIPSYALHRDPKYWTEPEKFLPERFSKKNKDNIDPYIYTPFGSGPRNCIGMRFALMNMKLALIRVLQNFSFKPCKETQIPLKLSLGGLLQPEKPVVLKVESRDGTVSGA
Summary of the method: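 Luminescent readout (RLU) proportional to CYP3A4 activity, from luciferin generated off a proluciferin substrate. Enzyme–substrate mix plus compound 10 min at room temp, NADPH regeneration 1 h, detection reagent 20 min.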

| Structure (SMILES) | Potency | activity change, negative = inhibition |
| --- | --- | --- |
| CCCC1COC(Cn2cncn2)(c2ccc(Cl)cc2Cl)O1 (configuration not stated) | 51.2 nM (active) and 56.4 nM (active) | – |
| O=[N+]([O-])c1ccccc1 | inactive | – |
| C=CCO | inactive | – |
| CCNc1nc(NC(C)(C)C)nc(SC)n1 | inactive | – |
| Clc1ccc(Cl)cc1 | inactive | – |
| Cc1ccc([N+](=O)[O-])cc1C | inactive | – |
| O=C1CCCN1 | 7.17 µM (active) and inactive | – |
| O=[N+]([O-])c1ccc(Oc2ccc(Cl)cc2Cl)cc1 | – | 68.1% (inactive) |
| O=c1[nH]c2ccccc2c(=O)o1 | inactive | – |
| O=S(=O)(c1ccc(O)cc1)c1ccc(O)cc1 | inactive | – |
| CC(=O)C=C(C)C | inactive | – |
| CN(C)N=O | inactive | – |
| CCCN(CCC)N=O | inactive | – |
| Cc1cccc([N+](=O)[O-])c1 | inactive | – |
| CCCCCCCCCCCC#N | inactive | – |
| O=c1n(Cl)c(=O)n(Cl)c(=O)n1Cl | inactive | – |
| Oc1ccccc1Cl | inactive | – |
| CC(Br)C(=O)O (configuration not stated) | inactive | – |

| Structure (SMILES) | Potency | activity change, negative = inhibition |
| --- | --- | --- |
| CN(C)CCO | inactive | – |
| Nc1c(Cl)c(Cl)nc(C(=O)O)c1Cl | inactive | – |
| CCOP(=S)(OCC)SCCSCC | 4.12 µM (active) and 3.8 µM (active) | – |
| C[C@]12CC[C@H]3[C@@H](CC[C@@]45O[C@@H]4C(O)=C(C#N)C[C@]35C)[C@@H]1CC[C@@H]2O | – | -2.38% [at 52.9 µM] (inactive) |
| CC1OC(C)OC(C)O1 (configuration not stated) | inactive | – |
| Cn1cc(-c2ccccc2)c(=O)c(-c2cccc(C(F)(F)F)c2)c1 | 12.3 µM (active) and 12.6 µM (active) | – |
| CCN(CC)c1ccccc1 | inactive | – |
| CC(C)C#N | inactive | – |
| BrCCBr | inactive | – |
| Nc1ccccc1C(=O)O | inactive | – |
| CC(C)(C)OOC(=O)c1ccccc1 | inactive | – |
| OCCN(CCO)CCO | inactive | – |
| Cc1ccccc1O | inactive | – |
| O=NN1CCCCCCC1 | inactive | – |
| Clc1ccccc1Cl | inactive | – |
| CC(C)OC(=O)Nc1ccccc1 | inactive | – |
| CCC[N+](=O)[O-] | inactive | – |
